Screens deposited in PubChem BioAssay by National Center for Advancing Translational Sciences (NCATS).
This is a sample that favours compounds with a hit; in the whole collection about 19% have one here.
DT40 TDP1 no CPT: qHTS for Inhibitors of human tyrosyl-DNA phosphodiesterase 1 (TDP1): qHTS in cells in absence of CPT. DT40 Tdp1-/- hTDP1 cells, no CPT, ATP luminescence, 48 h. Potency, µM (top dose mostly 46.2 µM), inactives show top-dose activity change, negative = growth inhibition, actives largely listed as inhibitors. actives 15% (n = 420,000); further: nearly all actives have a fitted effect of over 55% in size
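DT40 Tdp1-/-;hTDP1 cells, no CPT (DMSO vehicle only), 400 cells/well; compounds pin-transferred; ≥48 hr, 37 °C; CellTiter-Glo 30 min RT dark, luminescence read.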
TDP1 cell CPT: qHTS for Inhibitors of human tyrosyl-DNA phosphodiesterase 1 (TDP1): qHTS in cells in presence of CPT; chicken DT40 Tdp1-/-;hTDP1 cells + 20 nM CPT, ATP luminescence, 48 h; Potency, µM (doses to about 46.2 µM), without a hit: at the highest dose activity change, negative = growth inhibition, hits mostly inhibitors; actives 12% (n = 420,000); further: nearly all actives have a fitted effect of over 55% in size
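Chicken DT40 Tdp1-/- cells stably complemented with human TDP1 were seeded at 400 cells/well in medium containing 20 nM camptothecin, exposed to pin-transferred compounds, and grown at 37 °C for at least 48 hr. Viability was read as ATP luminescence.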
HT1080NT lethal: qHTS for induction of synthetic lethality in tumor cells producing 2HG: qHTS for the HT-1080-NT fibrosarcoma cell line; HT-1080-NT fibrosarcoma viability, CellTiter-Glo ATP luminescence, 48 h; actives 1.6% (n = 360,000); Potency, µM (highest dose often 46.1 µM), for the others: top-dose activity, negative = less viability, hits mostly cytotoxic;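 further: NT is the 2HG producing partner of a matched IDH1 knockdown line; 0% = DMSO-treated cells and -100% = media-only wells without cells; nearly all actives have a fitted effect of over 55% in size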
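A 48-hour cytotoxicity screen used HT-1080-NT cells plated 2 hours before compound delivery. ATP-based CellTiter-Glo luminescence measured viability, normalized to DMSO and no-cell controls.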
KB-V1 MDR tox: qHTS assay for MDR1-selective chemotherapeutics: Primary screen using the drug-selected MDR subline cells KB-V1; AID 1347076, 2019; KB-V1 MDR cells viability, CellTiter-Glo, 72 h; actives 3.4% (n = 400,000); Potency, µM (doses to about 46.1 µM), usual class: cytotoxic; further: nearly all actives have a fitted effect of over 60% in size
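In this primary screen, KB-V1 cells overexpressing P-gp are incubated with library compounds (lowest to highest concentration) for 72 h at 37 degrees C before a luminescent ATP viability read.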
HT1080 IDH1KD tx: qHTS for induction of synthetic lethality in tumor cells producing 2HG: qHTS for the HT-1080-IDH1KD cell line; HT-1080 IDH1 knockdown viability, ATP luminescence, 48 h; Potency, µM (titrated, usually from 46.1 µM), for the others: at the highest dose activity, negative = toxicity, most hits filed as cytotoxic; actives 2% (n = 360,000);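 further: 0% = DMSO wells and -100% = cell-free medium wells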
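In this qHTS, HT-1080 cells depleted of IDH1 are exposed for 48 h at 37 °C to compound titrations. Toxicity is scored from CellTiter-Glo luminescence, with DMSO as full viability and medium alone as none.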
KB-3-1 tox: qHTS assay for MDR1-selective chemotherapeutics: Primary screen using the parental adenocarcinoma cell KB-3-1 | KB-3-1 viability, CellTiter-Glo ATP luminescence, 72 h | Potency, µM (top dose mostly 46.1 µM), hits mostly cytotoxic | actives 1.4% (n = 400,000) | AID 1347075, 2019; further: nearly all actives have a fitted effect of over 60% in size
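Parental KB-3-1 viability, qHTS format: 72 h compound exposure, 37 °C; CellTiter-Glo; media-only wells and DMSO plates as controls; concentration-effect fits on corrected data.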
* marks the source's active call; other numbers are inactive results; i = inactive; ? = inconclusive; nt = no result given; [ ] = remark or other dose. The call rests on the fitted dose curve; in most records, active means well fitted curve in the direction sought with a large enough effect; inconclusive means small, poorly fitted or top-dose-only effect, or another doubt; inactive means no such curve, though single readings can be large; an effect the other way counts as inactive or inconclusive. Unless noted, on the % scale 0 is the no-effect control and ±100 the full control effect; potency means the concentration at half of the fitted maximal effect.

SMILES | DT40 TDP1 no CPT | TDP1 cell CPT | HT1080NT lethal | KB-V1 MDR tox | HT1080 IDH1KD tx | KB-3-1 tox
CCCCNC(=O)c1c(N)[nH]c(C(=O)c2ccccc2)c1-c1ccccn1 | ? | ? | -3.2% | 20.6µM* | -2.2% | ?
O=[N+]([O-])c1ccc(S(=O)(=O)N2CCN(Cc3ccco3)CC2)cc1 | ? | -26.6% | 0.0% | i | 11.1% | i
CC1(C)Cc2ccccc2C(Nn2cnnc2)=N1 | -8.0% | -0.9% | 6.4% | i | 2.4% | i
CSc1ccc(C(O)c2ncc(-c3ccc(F)cc3)[nH]2)cc1 (centres undefined) | 14.6µM* | 29.1µM* | -17.1% | i | -26.8% | i
COc1ccc(-c2nc3ccc(C)cn3c2Cc2cccc(F)c2)cc1OC | 20.6µM* | ? | ? | i | ? | i
OB(O)O | -19.1% | 2.8% | nt | nt | nt | nt
CS(=O)(=O)N1CCC(n2c(C(F)(F)F)nc3cccnc32)CC1 | -11.3% | -22.8% | nt | i | nt | i
CCOC(=O)C1CCN(c2ncnc3c2c(-c2ccccc2)cn3-c2ccc(Cl)cc2)CC1 | ? | -8.7% | nt | nt | nt | nt
CCN(CC(=O)Nc1ccccc1C(F)(F)F)C(=O)c1oc2c(Cl)cccc2c1C | ? | -9.1% | -6.0% | 18.4µM* | -9.0% | i
Cc1ccc(Cl)c(NC(=O)COC(=O)c2cc[n+]([O-])cc2)c1Cl | -2.3% | 0.5% | -2.4% | i | -4.3% | i
CCOc1ccccc1NC(=O)c1cc(S(=O)(=O)N2CCOCC2)cn1C | -1.6% | 5.3% | nt | nt | nt | nt
O=C1c2ccccc2C(c2nnnn2-c2ccc3c(c2)OCCO3)N1CCCn1ccnc1 (centres undefined) | -13.1% | -0.5% | -0.2% | i | 16.2% | i
COc1ccc2c(CNCc3ccco3)c(C(=O)O)n(Cc3ccc(F)cc3Cl)c2c1 | 2.59µM* | ? | nt | i | nt | i
Cc1noc(C)c1CSCC(=O)Nc1nc(-c2ccc(F)c(F)c2)cs1 | 8.2µM* | 23.1µM* | ? | ? | -16.7% | i
Cc1cccc(C)c1OCC(=O)Nc1nnc(C2CCCO2)s1 (centres undefined) | ? | -1.9% | -3.1% | 18.4µM* | -1.0% | i
Cc1c(C(=O)NCc2ccc3c(c2)OCCO3)sc(=O)n1Cc1ccccc1F | ? | ? | 2.8% | ? | 5.8% | i
COC(=O)c1c(-c2cccs2)csc1NC(=O)CN1CCOCC1 | ? | -29.5% | -11.9% | i | -17.2% | i
Cc1ccc(Cn2c(C(=O)O)c(CNCc3ccc(OC(C)C)cc3)c3ccc(C)cc32)cc1 | ? | 16.4µM* | nt | i | nt | ?
COc1ccc(C2C(C(=O)c3ccccc3)=C(C)Nc3nc4ccccc4n32)cc1OC (centres undefined) | 14.6µM* | ? | -4.2% | i | 0.9% | i
Cc1c(COc2ccc3ccccc3c2)nnn1CC(=O)NS(=O)(=O)c1ccccc1C(F)(F)F | 23.6% | -0.3% | 13.0% | i | 15.7% | i
O=C(COc1ccccc1)N(CCc1ccccc1)c1nc(-c2ccc(F)cc2)cs1 | ? | -22.9% | 18.6% | 14.6µM* | 21.3% | i
CCOc1ccc(NC(=O)CN(C)C(=O)c2cccnc2SC)cc1OCC | -10.7% | -17.3% | 0.5% | i | 1.5% | i
CCCCOC(=O)CSc1nc2c(c(=O)[nH]c(=O)n2C)n1C/C=C(\C)Cl | 16.4µM* | ? | 10.0% | i | 14.4% | i
CCOC(=O)N1CCN(C(=O)Nc2ccc3nc(C)sc3c2)CC1 | -0.4% | -12.2% | -3.5% | i | 1.2% | i
CCOC(=O)C(CC)Sc1nc2c(c(=O)[nH]c(=O)n2C)n1C/C=C(/C)Cl (centres undefined) | 13µM* | 7.31µM* | -18.8% | ? | -9.6% | i
SMILES | DT40 TDP1 no CPT | TDP1 cell CPT | HT1080NT lethal | KB-V1 MDR tox | HT1080 IDH1KD tx | KB-3-1 tox
CC(C)C[C@H]1CN([C@@H](Cc2ccc(O)cc2)CN2CCCC2CN2C(=S)NC[C@@H]2Cc2ccccc2)C(=S)N1CC1CCCCC1 (some centres undefined) | 14.6µM* | 16.4µM* | -17.4% | ? | -4.0% | i
COc1cc(OC)c(NC(C)C(=O)N2CCCC2)cc1Cl (centres undefined) | 17.6% | 0.5% | 2.1% | i | 1.8% | i
CCOc1ccc(-c2nnc3ccc(SCc4ccc(C(=O)OC)o4)nn23)cc1 | 15.8µM* | ? | 12.9% | i | 1.3% | i
CCOc1ccc2nc(N3CCCC(C(=O)Nc4ccc(CC)cc4)C3)sc2c1 (centres undefined) | 10.3µM* | 16.4µM* | nt | i | nt | i
Cc1cccc(NC(=O)c2ccc(Cn3cc(C(F)(F)F)ccc3=O)cc2)c1 | -21.1% | 2.8% | -3.8% | 16.4µM* | -5.2% | i
Cc1cc(C)cc(N2CC(O)=C(c3nc4ccccc4c(=O)[nH]3)C2=N)c1 | 9.2µM* | 13µM* | -20.1% | ? | -14.8% | 14.6µM*
COCCN(CCOC)c1nc(-c2ccc([N+](=O)[O-])cc2)nc2ccccc12 | 6.51µM* | 0.581µM* | 2.7% | i | 4.0% | i
CCCCSCCCNC(=O)c1ccc(CS(=O)(=O)c2ccc(OC)cc2)o1 | ? | 18.4µM* | 1.6% | ? | 4.7% | i
CC(=O)c1ccc(OCC(=O)NC2CCCCCC2)cc1 | -12.9% | -4.6% | -0.5% | ? | -2.4% | i
CC(=O)Cc1nsc(NC(=O)c2ccc(Br)o2)n1 | 1.64µM* | ? | -3.2% | i | -0.4%[9.24 µM] | i
Cc1ccccc1OCC(=O)NCC(=O)OCC(=O)c1ccc(Br)cc1 | 1.8% | 6.4% | nt | i | nt | i
CC(C)(C)OC(=O)N1CCC(c2c(C(=O)NCC3CCN(C4CCCC4)C3)cnn2-c2ccccc2)CC1 (centres undefined) | -11.1% | ? | -16.2% | ? | -21.3% | i
COc1ccc(/C=N/Nc2nonc2N)cc1 | -11.5% | -5.2% | 9.1% | 20.6µM* | 4.6% | ?
CC(=C/C(=O)O)/C=C/c1ccc(Cl)o1 | -15.4% | -24.4% | 7.9% | i | 9.3% | i
CCCc1nn2c(=O)cc(COc3ccc(NC(=O)c4ccco4)cc3)nc2s1 | 21.1% | -18.5% | 6.7% | i | 13.5% | i
O=C(Nc1ccccc1OC(=O)c1ccc(Cl)cc1)c1ccc(Cl)cc1 | 16.4µM* | ? | -24.7% | ? | 1.1% | i
Cc1nnc(SCC(=O)N2c3ccccc3CC2C)s1 (centres undefined) | -6.5% | -19.0% | 12.1% | i | 5.1% | i
